# Only some compounds are listed: those with a hit (about 3.7% of all), similar ones and a draw of the others.
# tim23-1 inh: growth inhibitors of tim23-1 mutant yeast | S. cerevisiae tim23-1 growth, BacTiter-Glo luminescence, 24 h | inhibition, % at 20 µM | hit rate 1.3% among 330,000 | AID 463212;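 active = growth inhibition of the mutant yeast at or above 50%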;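 note: temperature-sensitive mutant grown at 25 °C; plate controls were DMSO-treated mutant yeast for no effect and medium wells lacking yeast for full effect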
# TIM10 inh: TIM10 yeast growth inhibition; S. cerevisiae TIM10 strain growth, BacTiter-Glo luminescence, 24 h; inhibition, % at 10 µM; hit rate 1.4% among 330,000; AID 463195;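 active = inhibition of 40% or more at the single tested concentration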;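 note: wild-type TIM10 isogenic control strain grown at permissive 25 °C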
# tim10-1 inh: tim10-1 yeast growth inhibition | S. cerevisiae tim10-1 ts strain growth, BacTiter-Glo, 24 h | hit rate 2.2% among 330,000 | inhibition, % at 20 µM;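 active = inhibition of at least 40%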;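 note: mutant grown at 25 °C; 0% = DMSO wells with yeast and 100% = wells holding no yeast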
# PfHsp90 set2: inhibits growth of yeast expressing Plasmodium falciparum Hsp90; S. cerevisiae expressing PfHsp90, BacTiter-Glo ATP, 48 h; yeast lacking PDR1 and PDR3 efflux regulators; inhibition, % at 9.4 µM; hit rate 0.32% among 310,000;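 active = every replicate shows inhibition above about 80%, whatever the replicate mean, limit read from the data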;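 note: 0% = DMSO neutral controls and 100% = 20 µM radicicol positive controls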
# Rce1 inh: blocks yeast Ras-converting enzyme; Q03530; yeast membranes, quenched prenylated peptide cleavage fluorescence; calls only; hit rate 0.27% among 290,000;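 active = fall in fluorescence gain of 50% or more versus controls, with final raw signal at or below 3038400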;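 note: plate controls were neutral control wells for no effect and wells lacking membranes for full effect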
# Target sequence (Q03530 whole entry, looked up): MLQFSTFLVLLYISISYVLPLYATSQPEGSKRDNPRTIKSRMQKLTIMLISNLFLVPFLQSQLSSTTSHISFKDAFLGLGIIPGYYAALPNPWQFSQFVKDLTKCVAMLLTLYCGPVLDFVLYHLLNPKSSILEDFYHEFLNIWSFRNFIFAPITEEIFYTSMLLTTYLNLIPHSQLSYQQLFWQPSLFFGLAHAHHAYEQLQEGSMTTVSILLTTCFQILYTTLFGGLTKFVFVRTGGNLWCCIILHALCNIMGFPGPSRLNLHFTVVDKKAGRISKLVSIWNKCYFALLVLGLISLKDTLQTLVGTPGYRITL
# tim10-1 confirm: tim10-1 yeast growth inhibition, confirmed. shares compounds with tim10-1 inh. S. cerevisiae tim10-1 ts strain growth, BacTiter-Glo, 24 h. inhibition, % at 20 µM. hit rate 56% among 7,400;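 active = inhibition of yeast growth at or above a set limit in either of two repeat tests at 20 µM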;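 note: tim10-1 mutant grown at permissive 25 °C to find synthetic lethal compounds; 0% = DMSO yeast wells and 100% = medium wells without yeast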
# The depositor's hits bear a star; i = inactive; x = no result given.
SMILES,tim23-1 inh,TIM10 inh,tim10-1 inh,PfHsp90 set2,Rce1 inh,tim10-1 confirm
O=C(Cn1nc(Cl)nc1Cl)c1ccc(F)cc1,4,3,-9,-22,i,x
COc1ccc(/C=C/C(=O)Nc2cc(F)ccc2C)cc1S(=O)(=O)N1CCOCC1,22,-13,10,x,i,x
CCn1cc(/C=C(\NC(=O)c2cc(OC)c(OC)c(OC)c2)C(=O)NCCCN2CCOCC2)c2ccccc21,9,4,20,13,i,x
Cc1ccc(CNc2cnn(C34CC5CC(CC(C5)C3)C4)c(=O)c2Cl)cc1,22,35,3,-14,i,x
C=CCNc1nc2ccccc2nc1NS(=O)(=O)c1cccc(C)c1,37,-11,21,-24,i,x
O=C(CCSCc1ccccc1F)NCCc1ccccc1,17,12,14,-18,i,x
C=C1CC[C@H](O)C/C1=C/C=C1\CCC[C@]2(C)[C@@H]([C@H](C)/C=C/[C@H](C)C(C)C)CC[C@@H]12,7,10,15,5,x,x
OCCN1CCN(CC/C=C2/c3ccccc3Sc3ccc(C(F)(F)F)cc32)CC1,13,18,51*,-9,i,24
C=CC1CN(C(=O)OCC(Cl)(Cl)Cl)C2CC3c4ccc(OC)cc4NC3C3CC1C2CO3 (configuration not stated),29,-3,12,x,i,x
CSc1ccc(S(=O)(=O)Nc2ccc(S(=O)(=O)Nc3ccc(C)cc3)cc2)cc1,21,5,19,x,i,x
CC1(C)Cc2c(C#N)c(N3CCN(C(=O)c4ccccc4)CC3)nc(-c3ccco3)c2CS1,18,25,44*,-20,x,33*
Cc1ccc(CN2CCNC(=O)C2CC(=O)NCCCn2ncc3ccccc32)o1 (configuration not stated),x,x,x,4,x,x
O=CNC1CCCc2c1[nH]c1ccc(Cl)cc21 (configuration not stated),33,30,45*,-9,i,28
O=C(NCCC1=CCCCC1)C1CCCN(c2nc3ccccc3o2)C1 (configuration not stated),35,14,49*,19,i,35*
C=C1/C(=C\C=C2/CCC[C@]3(C)[C@@H]([C@H](C)/C=C/[C@@H](O)C4CC4)CC[C@@H]23)C[C@@H](O)C[C@@H]1O,41,10,44*,x,i,26
O=C1S/C(=C/c2ccc(N3CCOCC3)o2)C(=O)N1Cc1c(F)cccc1Cl,29,24,59*,95*,i,58*
COc1ccc(OC)c(CN2CCN(C(=O)c3ccco3)CC2)c1,-2,3,7,10,i,x
CCCCCCCCNCCS(=O)(=O)NCc1ccc(OC)cc1,x,x,x,-10,x,x
Cc1cc(NC(=O)c2ccc(C)c(C)c2)no1,17,3,-8,32,i,x
O=C1/C(=C\c2ccc([N+](=O)[O-])cc2)CCc2ccccc21,42,37,47*,9,x,36*
COc1ccc(CN2C(=O)[C@@H]3Cc4c([nH]c5ccccc45)C(C)(C)N3C2=O)cc1,43,27,44*,-74,i,22
COc1ccc(C)cc1NC(=O)c1ccc(CN2CCN(c3ccccc3)CC2)cc1,36,21,46*,-4,i,30
N#Cc1sc(NCc2ccccc2)nc1Cl,40,11,41*,21,i,22
COc1ccc(C(=O)N/N=C(\N)c2cc3ccccc3oc2=O)cc1,4,-14,10,-9,i,x
CSCCC(=O)N1CCCC(CNC(=O)c2ccc(-c3ccccc3)cc2)C1 (configuration not stated),33,23,40*,-10,i,28
SMILES,tim23-1 inh,TIM10 inh,tim10-1 inh,PfHsp90 set2,Rce1 inh,tim10-1 confirm
O=c1cc(-c2ccccc2)n(S(=O)(=O)c2ccccc2)o1,31,40,36,16,i,x
O=C(COC(=O)C12CC3CC(CC(C3)C1)C2)NC12CC3CC(CC(C3)C1)C2,28,38,41*,2,i,39*
CC1CCCC(N2C(=O)NC(NC(=O)c3ccco3)(C(F)(F)F)C2=O)C1C (configuration not stated),21,7,47*,-7,i,26
c1coc(C2Nc3cccc4cccc(c34)N2)c1,45,38,41*,x,i,35*
CC(C)(C)N(Cc1ccccc1)C(=O)COC(=O)CNC(=O)c1ccco1,8,9,6,-10,i,x
Cc1cc(C)c(C)c(S(=O)(=O)ON2C(=O)c3ccccc3C2=O)c1C,36,27,59*,-11,x,61*
CC(CCc1ccccc1)NC(=S)NC(=O)c1ccco1 (configuration not stated),44,20,8,-5,i,x
C=CCn1c(-c2cccs2)nc2ccccc21,10,-14,4,-4,x,x
CCCN(CCC)C1=N/C(=C\c2ccco2)C(=O)N1c1ccccc1,48,15,35,3,i,x
CC(C)c1ccc(CN2CCN(C(=O)CSc3nnnn3C3CC3)CC2)cc1,12,6,3,22,x,x
CCc1nnc(NC(=O)C2COc3ccccc3O2)s1 (configuration not stated),28,9,22,18,i,x
c1ccc(CNc2nc(CN3CCOCC3)nc3scc(-c4ccccc4)c23)cc1,46,36,25,-15,i,x
C=CCn1c(Cc2cccs2)nnc1SCC(=O)c1cccc(Br)c1,31,14,41*,-7,i,24
CC1=C(C)/C(=N\OC(=O)/C=C/c2ccccc2)C=CC1=O,21,6,27,13,i,x
COc1cccc(CN2C(=O)c3ccccc3S2(=O)=O)c1,16,0,0,16,x,x
CC(=O)c1cccc(NC(=O)CN(Cc2ccccc2)S(C)(=O)=O)c1,-6,-1,2,11,i,x
O=C(COC(=O)COc1ccc(Cl)cc1)NCCCc1ccccc1,16,3,2,-8,x,x
COc1ccc(CN(Cc2ccccn2)S(=O)(=O)c2ccc(-n3cnnn3)cc2)cc1,3,7,40*,3,i,9
CCOC(=O)CSc1nnc(CNc2ccccc2Cl)n1-c1ccccc1,24,3,45*,x,i,20
C=C(C)c1cccc(C(C)(C)NC(=O)N(C)C2CCN(C)CC2)c1,3,9,1,-29,i,x
Cc1ccc(-c2csc3ncnc(-n4nnc5ccccc54)c23)cc1,47,34,38,-26,i,x
c1ccn2cc(C34CC5CC(CC(C5)C3)C4)nc2c1,49,36,53*,x,i,39*
CCCOc1ccc(-c2nc(=S)[nH][nH]2)cc1,-5,1,2,-25,i,x

# Compound activity: PubChem, several laboratories
